Source: PubChem BioAssay (NCATS)
“And” between values parts separate entries of the source, which are not always exact repeats. Equal values may be shown once. Results filed as inconclusive are left out. A call without a number means that no potency is given here. Some structures have more than one record in an assay (separate samples or runs), and their calls can disagree. The source made the active and inactive calls. Calls come from the whole dose curve; as a rule, active = well fitted curve in the direction sought with a large enough effect; inconclusive = small, poorly fitted or top-dose-only effect, or another doubt; inactive = no such curve, though single readings can be large; an effect the other way counts as inactive or inconclusive.

How the values were obtained:
[1] = Viability qHTS for spleen associated tyrosine kinase inhibitor (SYKi) drug resistant MV4-11 cells (AID 1963824); details: SYKi-resistant MV4-11 viability, CellTiter-Glo, 72 h; series mostly up to 45 µM; note: nearly all actives have a fitted effect of over 35% in size
Method in brief: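 CellTiter-Glo luminescence, read 10 min after reagent addition, reports viability after a 72 hr compound exposure. Cells are an MV4-11 line made resistant to SYK inhibition, seeded at 500 per well onto compound-containing plates.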

[2] = Quantitative highthroughput screen to assess conditional lethalithy of NOMO1 cells grown in RPMI1640 with untreated serum (RPMI+s) (AID 1963876); details: NOMO1 AML cells in RPMI+serum, CellTiter-Glo viability, 48 h; series mostly up to 45.8 µM; note: nearly all actives have a fitted effect of over 35% in size
Method in brief: (§1)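 Each medium arm—HPLM with 10% dialyzed FBS, or RPMI1640 with 5 mM glucose and 10% untreated or dialyzed FBS—was screened against an 11-point, 3-fold compound titration for 48 h at 37 °C, with CellTiter-Glo luminescence as endpoint.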

[3] = Quantitative highthroughput screen to assess conditional lethalithy of NOMO1 cells grown in RPMI1640 with dialyzed fetal bovine serum (RPMI+ds) (AID 1963877); details: NOMO1 in RPMI+dialyzed FBS viability, ATP luminescence, 48 h; series mostly up to 45.8 µM; note: nearly all actives have a fitted effect of over 30% in size
Method in brief: as §1

[4] = Quantitative highthroughput screen to assess conditional lethalithy of NOMO1 cells grown in Human Plasma-Like Medium with dialyzed fetal bovine serum (HPLM+ds) (AID 1963878); details: NOMO1 AML cells in HPLM+ds, CellTiter-Glo viability, 48 h; series mostly up to 45.8 µM; note: nearly all actives have a fitted effect of over 35% in size
Method in brief: as §1

[5] = Quantitative highthroughput screen to assess conditional lethalithy of P12 Ichikawa cells grown in Human Plasma-Like Medium with dialyzed fetal bovine serum (HPLM+ds) (AID 1963879); details: ATP luminescence, 48 h; Potency: viability; series mostly up to 45.8 µM; note: nearly all actives have a fitted effect of over 35% in size
Method in brief: as §1

[6] = Quantitative highthroughput screen to assess conditional lethalithy of P12 Ichikawa cells grown in RPMI1640 with dialyzed fetal bovine serum (RPMI+ds) (AID 1963880); details: ATP luminescence, 48 h; Potency: P12-Ichikawa viability; series mostly up to 45.8 µM; note: nearly all actives have a fitted effect of over 35% in size
Method in brief: as §1

[7] = Quantitative highthroughput screen to assess conditional lethalithy of SEM cells grown in Human Plasma-Like Medium with dialyzed fetal bovine serum (HPLM+ds) (AID 1963882); details: SEM B-ALL cells in HPLM+ds, CellTiter-Glo viability, 48 h; series mostly up to 45.8 µM; note: nearly all actives have a fitted effect of over 35% in size
Method in brief: as §1

[8] = Quantitative highthroughput screen to assess conditional lethalithy of SEM cells grown in RPMI1640 with unreated serum (RPMI+s) (AID 1963883); details: SEM B-ALL cells, CellTiter-Glo viability, 48 h; series mostly up to 45.8 µM; note: nearly all actives have a fitted effect of over 35% in size
Method in brief: as §1

[9] = Quantitative highthroughput screen to assess conditional lethalithy of SEM cells grown in RPMI1640 with dialyzed fetal bovine serum (RPMI+ds) (AID 1963884); details: SEM B-ALL cells, RPMI+dialyzed FBS, CellTiter-Glo viability, 48 h; series mostly up to 45.8 µM; note: nearly all actives have a fitted effect of over 35% in size
Method in brief: as §1

[10] = Cellular viability qHTS for adrenocortical cancer (ACC) cell line SW-13 (AID 1963989); details: SW-13 ACC cells viability, CellTiter-Glo, 48 h; activity (max response): stronger effect = lower value; note: nearly all actives have a fitted effect of over 65% in size;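 for activity (max response): cells grown in serum-free medium with ITS supplement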
Method in brief: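 48 h treatment, SW-13 in ITS/DMEM serum-free; doses up to 46 uM; readout CellTiter-Glo luminescence; curve fit four-parameter logistic.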

[11] = Cellular viability qHTS for adrenocortical cancer (ACC) cell line NCI-H295R (AID 1963990); details: CellTiter-Glo ATP luminescence, 48 h; series mostly up to 46.1 µM; note: nearly all actives have a fitted effect of over 60% in size
Method in brief: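 Compound titrations (up to 46 uM final) are applied to NCI-H295R cultures for 48 h at 37C. Viable cell number is estimated by CellTiter-Glo signal, normalised to DMSO and doxorubicin controls.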

[12] = Quantitative highthroughput screen to assess conditional lethalithy of P12 Ichikawa cells grown in RPMI1640 with untreated serum (RPMI+s) (AID 1963881); details: ATP luminescence, 48 h; Potency: viability; series mostly up to 45.8 µM; note: nearly all actives have a fitted effect of over 35% in size
Method in brief: as §1
Potency is the fitted concentration of half-maximal effect.

Compound	Potency [1]	Potency [2]	Potency [3]	Potency [4]	Potency [5]	Potency [6]	Potency [7]	Potency [8]	Potency [9]	activity (max response) [10]	Potency [11]	Potency [12]	Potency [10]	viability, % of control [1]	activity change, negative = viability loss [11]
O=C(O)COCCN1CCN(C(c2ccccc2)c2ccc(Cl)cc2)CC1 (stereo not drawn)	inactive	inactive	inactive	inactive	inactive	inactive	inactive	inactive	inactive	9.41% (inactive)	inactive	–	–	–	–
COc1cccc(-c2cc(=O)c3ccccc3o2)c1N	18.4 µM (active)	inactive	inactive	inactive	inactive	inactive	–	–	inactive	0.813% (inactive)	inactive	inactive	–	–	–
CC(C)c1nn(-c2c(Cl)cccc2Cl)c2nc(Cc3ccc(OCCO)cc3)[nH]c(=O)c12	0.0206 µM (active)	0.118 µM (active)	0.105 µM (active)	0.118 µM (active)	0.166 µM (active)	0.148 µM (active)	0.105 µM (active)	–	0.148 µM (active)	–	0.1 µM (active)	0.148 µM (active)	0.0501 µM (active)	–	–
CCCn1c(=O)c2[nH]c(C34CC5CC3C[C@@H](C5)C4)nc2n(CCC)c1=O	16.6 µM (active)	inactive	inactive	inactive	–	inactive	inactive	–	inactive	-4.88% (inactive)	inactive	inactive	–	–	–
CC(=O)SCC(Cc1ccccc1)C(=O)NCC(=O)OCc1ccccc1 (stereo not drawn)	20.9 µM (active)	6.62 µM (active)	6.62 µM (active)	5.9 µM (active)	18.7 µM (active)	–	–	–	inactive	-5.9% (inactive)	inactive	–	–	–	–
O=C(NOC[C@H](O)CO)c1ccc(F)c(F)c1Nc1ccc(I)cc1F	0.164 µM (active)	0.187 µM (active)	0.0332 µM (active)	0.148 µM (active)	20.9 µM (active)	–	–	11.8 µM (active)	11.8 µM (active)	–	–	–	–	–	–
CNC(=O)c1ccc(C)c(-n2c(C)cc(OCc3ccc(F)cc3F)c(Br)c2=O)c1	8.2 µM (active)	inactive	inactive	inactive	inactive	inactive	–	inactive	–	–	inactive	inactive	–	–	–
O=C(O)CCc1ccc(NCc2cccc(Oc3ccccc3)c2)cc1	16.4 µM (active)	inactive	inactive	inactive	inactive	inactive	–	inactive	–	-8.89% (inactive)	–	inactive	–	–	–
CC(C)Oc1ccc2c(=O)c(-c3ccccc3)coc2c1	10.6 µM (active)	inactive	inactive	inactive	inactive	inactive	inactive	inactive	–	-5.36% (inactive) and 3.78% (inactive)	inactive	inactive	–	–	–
Cc1c(OCC(F)(F)F)ccnc1CS(=O)c1nc2ccccc2[nH]1 (stereo not drawn)	16.6 µM (active)	inactive	inactive	inactive	inactive	inactive	inactive	inactive	inactive	–	inactive	inactive	–	–	–
COc1ccc(CC2SC(=O)NC2=O)cc1C(=O)NCc1ccc(C(F)(F)F)cc1 (stereo not drawn)	18.6 µM (active)	inactive	inactive	inactive	inactive	inactive	–	–	–	-17.2% (inactive)	–	inactive	–	–	–
CN(C)S(=O)(=O)c1ccc2c(c1)C(=Cc1cc3c([nH]1)CCCC3)C(=O)N2	1.66 µM (active)	inactive	inactive	inactive	inactive	inactive	inactive	inactive	–	-10.1% (inactive)	inactive	inactive	–	–	–
CN[C@@H](C)[C@H]1[C@H](O)C[C@@]2(C)[C@@H]3CC[C@H]4C(C)(C)[C@@H](NC)CC[C@@]45C[C@@]35CC[C@]12C	–	inactive	inactive	inactive	inactive	inactive	–	inactive	inactive	–	–	–	–	80.2% [at 9.25 µM] (inactive)	-14.8% [at 9.17 µM] (inactive)
Nc1ncnc2c1ncn2[C@@H]1O[C@H](CO)[C@@H](O)[C@@H]1O	inactive	9.35 µM (active)	8.33 µM (active)	5.9 µM (active)	–	14.8 µM (active)	inactive	–	inactive	-11.9% (inactive)	–	6.62 µM (active)	–	–	–
C[C@](N)(Cc1ccc(O)c(O)c1)C(=O)O	inactive and 16.6 µM (active)	inactive	inactive	inactive	–	inactive	26.4 µM (active)	23.5 µM (active)	23.5 µM (active)	–	inactive	inactive	–	–	–
C=CCc1cc(OC)c(O)c(C(=O)NCCO)c1	inactive	inactive	inactive	inactive	inactive	inactive	–	–	inactive	–	–	inactive	–	–	–
O=C(Nc1cccc(Nc2ncc(Br)c(NCCc3cnc[nH]3)n2)c1)N1CCCC1	0.132 µM (active)	5.9 µM (active)	11.8 µM (active)	2.96 µM (active)	0.662 µM (active)	–	–	0.166 µM (active)	–	–	–	–	–	–	–
